Laboratory results published in PubChem BioAssay.
The source made the active and inactive calls.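 The calls were made as follows, unless noted: active = compound that reduces growth-factor-driven endothelial tube area in a mixed cell culture, no cutoff stated; inactive = the rest.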

Assays:
[1] = Wnt pathway potentiators raising nuclear beta-catenin – imaging, WNT3A-conditioned medium, mouse C2C12, NPC library, primary screen (AID 1117326; in the data active = nuclear beta-catenin stimulation mostly above about 4.2%, no sharp cut-off; inactive = mostly below about 10%; also: reference of the scale not given here); conditions: stronger effect = higher value
[2] = stimulators of insulin release from INS-1E, primary screen, cell-based, 5 mM glucose, NPC library (AID 1117329;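 active = compound raises insulin release from rat beta cells at 5 mM glucose, no numeric limit stated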; also: reference of the scale not given here); conditions: rat INS-1E insulin secretion, at 10 µM, stronger effect = higher value
[3] = growth inhibition of GSK3B-pretreated HCT116 cells – cell-based, CellTiter-Glo, 0.2 to 20 µM (AID 1117336;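 active = compounds lowering colon cancer cell viability after pretreatment blocking the GSK3B kinase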); conditions: HCT116 viability after GSK3B inhibitor, at 20 µM, stronger effect = higher value
[4] = inhibition of endothelial tube formation, primary screen, imaging, VEGF stimulated, CD31 staining, tube area, NPC library (AID 1117340); conditions: VEGF-stimulated ADSC/ECFC co-culture, at 10 µM, stronger effect = higher value
[5] = GLP1 release stimulators, primary, NCI-H716, NPC library (AID 1117341;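 active = compound raises GLP1 secretion from the human gut endocrine cells, with no numeric limit stated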; also: reference of the scale not given here); conditions: NCI-H716 cells, at 10 µM, stronger effect = higher value
[6] = HCT116 colon cancer cell growth inhibition, primary screen, CellTiter-Glo luminescence, NPC library (AID 1117342;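 active = compounds that lower survival of HCT116 colon cancer cells in the luminescence readout, no numeric limit stated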); conditions: at 20 µM (top of the series)
[7] = reduced SW480 viability measured with CellTiter-Glo, NPC library, primary (AID 1117343;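 active = compounds that lower viability of the colon cancer cells in the luminescence readout, with no numeric limit stated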); conditions: CellTiter-Glo luminescence; at 20 µM (top of the series)
[8] = NPC library primary testing for decreased DLD-1 cell viability via CellTiter-Glo (AID 1117346;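 active = compounds that lower survival of DLD-1 colon cancer cells in the luminescence readout, no cutoff given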); conditions: DLD-1 viability, CellTiter-Glo luminescence; at 20 µM (top of the series)
[9] = molecular target: 6-phosphogluconate dehydrogenase, decarboxylating (Homo sapiens) (UniProt P52209); assay: inhibition of human phosphogluconate dehydrogenase – biochemical, recombinant enzyme, NADPH absorbance, primary screen (AID 1159550;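 active = at least 20% inhibition of 6-phosphogluconate dehydrogenase activity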); conditions: recombinant 6PGD, NADPH absorbance 341 nm; at 10 µM; stronger effect = higher value
Chain of 6-phosphogluconate dehydrogenase, decarboxylating (Homo sapiens) (P52209 whole entry, looked up): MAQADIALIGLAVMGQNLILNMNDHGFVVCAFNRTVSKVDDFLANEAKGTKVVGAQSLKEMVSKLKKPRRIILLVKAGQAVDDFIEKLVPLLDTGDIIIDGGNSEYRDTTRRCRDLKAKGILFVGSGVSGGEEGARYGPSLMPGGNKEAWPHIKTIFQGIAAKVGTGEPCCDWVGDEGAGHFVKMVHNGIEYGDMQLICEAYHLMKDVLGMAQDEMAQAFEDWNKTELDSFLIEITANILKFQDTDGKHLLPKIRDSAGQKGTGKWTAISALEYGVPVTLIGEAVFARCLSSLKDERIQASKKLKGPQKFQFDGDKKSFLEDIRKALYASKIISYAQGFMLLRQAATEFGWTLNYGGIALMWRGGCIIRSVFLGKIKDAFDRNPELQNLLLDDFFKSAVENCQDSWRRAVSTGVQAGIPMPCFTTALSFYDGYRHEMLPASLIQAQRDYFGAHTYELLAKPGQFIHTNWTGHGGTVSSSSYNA

| Structure (SMILES) | nuclear beta-catenin stimulation ([1]; at 10 µM) | nuclear beta-catenin stimulation ([1]; stimulation, at 2 µM) [%] | insulin secretion stimulation [2] | viability decrease [3] | tube area decrease [4] | GLP1 secretion stimulation [5] | inhibition of viability [6] | viability decrease (inhibition) [7] | viability decrease (inhibition) [8] | inhibition [9] |
| --- | --- | --- | --- | --- | --- | --- | --- | --- | --- | --- |
| COc1ccc(CCN2CCC(Nc3nc4ccccc4n3Cc3ccc(F)cc3)CC2)cc1 | -1.3% (inactive) | 3.9 | 5.85% (inactive) | 108% (active) | 98.1% (active) | 14% (inactive) | 112% (active) | 129% (active) | 100% (active) | 14.2% (inactive) |
| Cc1ccc2c(Cl)cc(Cl)c(O)c2n1 | 0.6% (inactive) | -1 | -0.8% (inactive) | -3.9% (inactive) | 9.4% (inactive) | 2% (inactive) | 2.45% (inactive) | 14.8% (inactive) | 3.5% (inactive) | 6.51% (inactive) |
| O=C1O[C@H](CO)[C@@H](O)[C@H](O)[C@H]1O | -1.1% (inactive) | 1 | 1.8% (inactive) | -0.7% (inactive) | -3.8% (inactive) | -2.6% (inactive) | 14.6% (inactive) | 31.1% (inactive) | 20% (inactive) | -9.11% (inactive) |
| O=C(O)[C@@H](O)[C@H](O)[C@H](O)[C@@H](O)C(=O)O | -1.3% (inactive) | -0.3 | 3.6% (inactive) | -8.4% (inactive) | 23.5% (inactive) | -1.9% (inactive) | 1.7% (inactive) | 57.2% (active) | -6.1% (inactive) | 3.91% (inactive) |
| CC1(C)O[C@H]2CC(=O)OC[C@]23[C@H]2CC[C@@]4(C)[C@H](c5ccoc5)OC(=O)[C@H]5O[C@]54[C@]2(C)C(=O)C[C@@H]13 | -0.3% (inactive) | 0.6 | 0.05% (inactive) | 2.7% (inactive) | 16.3% (inactive) | 2% (inactive) | -6.9% (inactive) | -12.1% (inactive) | -9.6% (inactive) | 5.47% (inactive) |
| COC(=O)[C@@H](N)CS | -1.4% (inactive) | 2.3 | 1.6% (inactive) | -1.8% (inactive) | -0.7% (inactive) | 4.1% (inactive) | 3.2% (inactive) | 17.6% (inactive) | 23.2% (active) | 3.23% (inactive) |
| CCN(CC)CCOC(=O)C(c1ccccc1)c1ccccc1 | 0.8% (inactive) | -1.4 | 13.6% (inactive) | -6.6% (inactive) | 17.8% (inactive) | 0.6% (inactive) | 8.4% (inactive) | -5.9% (inactive) | 5.6% (inactive) | -7.73% (inactive) |
